These results are taken from the supplement of paper PMC6522484.

± gives the standard deviation of the averaged measurements.

Experiment [1] deals with DLD1. Kind of experiment: cell viability (CellTiter-Glo) relative to plate median (fraction of plate median); higher = more viable cells. The following applies: 5 µM; treatment time 24 h; reporter: 7TFP. The method, boiled down: (§1)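 After seeding in 384-well plates, colorectal cancer cell lines carrying stable lentiviral TCF/Wnt firefly luciferase reporters (7TFP or TCF4/Wnt) were left 24 h. Library compounds were then added at a final 5 µM for 24 h. A Tecan F500 reader measured firefly luciferase or CellTiterGlo luminescence on parallel plates, with each well normalised to the plate median by webcellHTS2 (additive, no log transformation), and two independent replicates averaged.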
(In general: Cellular ATP, detected with luciferase, serves as a proxy for viable cell number.)

For experiment [2], the system named is HCT116. The experiment is described as above. To be noted: 5 µM; treatment time 24 h; reporter: TCF4/Wnt. The method in brief:
as §1

In experiment [3] the test system is SW480. The description is as above. To be noted: 5 µM; treatment time 24 h; reporter: 7TFP. The method in brief: as §1
The test system of experiment [4] is DLD1. The experiment in a line: TCF/Wnt firefly luciferase reporter signal relative to plate median (fraction of plate median); higher = higher Wnt reporter signal. The following applies: 5 µM; treatment time 24 h; reporter: 7TFP. The method, boiled down: as §1
(In a reporter assay the amount or activity of a reporter protein is the signal.)

The subject of experiment [5] is SW480. The experiment is described as above. The following applies: 5 µM; treatment time 24 h; reporter: 7TFP. The method, boiled down: as §1

With `C=C(C)[C@@H]1CC[C@]2(C(=O)O)CC[C@]3(C)[C@H](CC[C@@H]4[C@@]5(C)CC[C@H](O)C(C)(C)[C@@H]5CC[C@]43C)[C@@H]12`, the cell viability in experiment [1] is 1.03 ± 0.021; in experiment [2], 1.09; in experiment [3] it was 1.005 ± 0.0071. The “TCF/Wnt firefly luciferase reporter signal” value in experiment [4] was 1.055 ± 0.0071; in experiment [5] it was 1.01 ± 0.014.
The corresponding values for `CCCCC(=O)Oc1ccccc1C(=O)O` are 0.984 ± 0.013, 0.98 ± 0.042, 0.988 ± 0.018, 1 ± 0.052 and 1 ± 0.2.
As to `CC(C)[N+](C)(CCOC(=O)C1c2ccccc2Oc2ccccc21)C(C)C`, the figures for the cell viability in experiment [1], in experiment [2] and in experiment [3] were 0.979 ± 0.021, 1.01 ± 0.14 and 0.984 ± 0.017, respectively. For the same compound, the “TCF/Wnt firefly luciferase reporter signal” value in experiment [4] was found to be 1.06 ± 0.1; in experiment [5], 1.04 ± 0.06.
As to `CCOc1cccc(C(=O)c2ccc(O)c(O)c2O)c1`, the cell viability in experiment [1] is 1.03; in experiment [2] it was 1.085 ± 0.0071; in experiment [3], 1.07 ± 0.021. Further, the entries for the “TCF/Wnt firefly luciferase reporter signal” value in experiment [4] and in experiment [5] were 1.04 ± 0.088 and 0.932 ± 0.019, respectively.
Consider `COc1ccc2c(c1)c(CC(=O)O)c(C)n2C(=O)c1ccc(Cl)cc1`, for which the cell viability in experiment [1] was 1.01 ± 0.016; in experiment [2], 0.785 ± 0.33; in experiment [3], 1.03 ± 0.028. Also, the “TCF/Wnt firefly luciferase reporter signal” value came out at 1.08 ± 0.014 in experiment [4] and 1.1 ± 0.014 in experiment [5].
For the compound `CC1(C)C[C@@H]2/C(CO)=C\C=C/[C@@](C)(O)CC[C@]21O`, the cell viability in experiment [1] was 1.08 ± 0.2; in experiment [2], 0.946 ± 0.063; in experiment [3] it was 1 ± 0.022. For the same compound, the results for the “TCF/Wnt firefly luciferase reporter signal” value in experiment [4] and in experiment [5] were 1.11 ± 0.24 and 0.818 ± 0.093, respectively.
With `Cn1c(=O)[nH]c2[nH]cnc2c1=O`, the cell viability in experiment [1] was 1.02 ± 0.042; in experiment [2], 1.04 ± 0.14; in experiment [3] it was 1.04 ± 0.072. Besides, the “TCF/Wnt firefly luciferase reporter signal” value is 0.964 ± 0.011 in experiment [4] and 0.992 ± 0.025 in experiment [5].
The corresponding values for `CO/C=C/C(=O)c1cc2cnc3c(=N)cc(NC(C)=O)c([nH]1)c23` [Lymphostin] are 1.08 ± 0.042, 0.71 ± 0.12, 1.14 ± 0.092, 0.891 ± 0.011 and 0.947 ± 0.028.
`CC(=O)NO`: the results for the cell viability in experiment [1], in experiment [2] and in experiment [3] were 1.035 ± 0.0071, 0.999 ± 0.059 and 1.05 ± 0.057, respectively. In addition, the “TCF/Wnt firefly luciferase reporter signal” value in experiment [4] came to 1.155 ± 0.0071; in experiment [5] it was 1.075 ± 0.0071.
For `CC(C)c1c(C(=O)Nc2ccccc2)c(-c2ccccc2)c(-c2ccc(F)cc2)n1CC[C@@H](O)C[C@@H](O)CC(=O)O` the same measures were 0.9915 ± 0.0092, 1 ± 0.069, 1.01 ± 0.076, 0.966 ± 0.09 and 0.909 ± 0.013.
Turning to `C#CCN(C)Cc1ccccc1`, the results for the cell viability in experiment [1], in experiment [2] and in experiment [3] were 0.947 ± 0.053, 1.08 ± 0.042 and 0.943 ± 0.0099, respectively. Besides, the “TCF/Wnt firefly luciferase reporter signal” value worked out at 1.14 ± 0.014 in experiment [4] and 1.03 ± 0.05 in experiment [5].
Regarding `C[C@@H]1CC(=O)c2c(ccc3c2C(=O)c2cccc(O)c2C3=O)C1` [Ochromycinone (Isoform B, compound ID 7489)], the cell viability was determined as 1.1 ± 0.035 in experiment [1], 1 in experiment [2] and 0.991 ± 0.028 in experiment [3]. Moreover, the results for the “TCF/Wnt firefly luciferase reporter signal” value in experiment [4] and in experiment [5] were 0.781 ± 0.1 and 0.867 ± 0.047, respectively.
The corresponding values for `CC(=O)OC1CC[C@@]2(C)C(CC[C@H]3[C@@H]4CC=C(C(C)=O)[C@@]4(C)C(=O)C[C@@H]32)C1` (stereo not given in full) are 1 ± 0.012, 1.05 ± 0.081, 1.04 ± 0.072, 1.08 ± 0.014 and 1.06 ± 0.05.
As to `Clc1ccccc1CN1CCc2sccc2C1`, the figures for the cell viability in experiment [1], in experiment [2] and in experiment [3] were 0.988 ± 0.013, 1.07 ± 0.05 and 1 ± 0.057, respectively. Also, the “TCF/Wnt firefly luciferase reporter signal” value in experiment [4] amounted to 0.934 ± 0.036; in experiment [5], 1.01 ± 0.071.
Take `CC(CCc1ccc(O)cc1)NCCc1ccc(O)c(O)c1` (stereo not given): the values for the cell viability in experiment [1], in experiment [2] and in experiment [3] were 1.01 ± 0.018, 1.06 ± 0.18 and 1 ± 0.037, respectively. Also, the “TCF/Wnt firefly luciferase reporter signal” value in experiment [4] was 0.928 ± 0.058; in experiment [5] it was 1.02 ± 0.088.
Regarding `COc1c2c(cc3occ(-c4ccc5c(c4)OCO5)c(=O)c13)OC(C)(C)C=C2`, the cell viability in experiment [1] amounted to 0.973 ± 0.067; in experiment [2] it was 0.951 ± 0.11; in experiment [3], 0.9305 ± 0.005. The “TCF/Wnt firefly luciferase reporter signal” value in experiment [4] was found to be 0.799 ± 0.37; in experiment [5] it was 0.607 ± 0.49.
The corresponding values for `O=C(O)CCC(=O)Nc1ccc(S(=O)(=O)Nc2nccs2)cc1` are 0.9765 ± 0.0064, 1.02 ± 0.028, 1.04 ± 0.035, 0.935 ± 0.12 and 1.03 ± 0.028.
`CCC[C@@H]1C[C@@H](C(=O)N[C@@H]([C@H]2O[C@H](SC)[C@H](O)[C@@H](O)[C@H]2O)[C@H](C)Cl)N(C)C1`: the results for the cell viability in experiment [1], in experiment [2] and in experiment [3] were 0.966 ± 0.15, 1 ± 0.042 and 1.07 ± 0.057, respectively. Besides, the results for the “TCF/Wnt firefly luciferase reporter signal” value in experiment [4] and in experiment [5] were 0.907 ± 0.028 and 1.04 ± 0.028, respectively.
With `CC(C)/C(O)=C1/C(=O)O[C@@H](c2ccoc2)[C@]2(C)C(O)[C@@H](O)[C@@]34OC5(C)OC67CC(C)(C(O)[C@]6(O)[C@@H](O)[C@]3(O5)C12)[C@H](CC(=O)O)[C@]74C` (stereo not given in full), the cell viability in experiment [1] was 0.869 ± 0.11; in experiment [2] it was 0.985 ± 0.05; in experiment [3], 1 ± 0.026. Further, the “TCF/Wnt firefly luciferase reporter signal” value in experiment [4] came to 1.04 ± 0.028; in experiment [5] it was 1.02 ± 0.042.
Regarding `O=C(O)c1nc2cc(Cl)c(Cl)cc2nc1O`, the figures for the cell viability in experiment [1], in experiment [2] and in experiment [3] were 0.95 ± 0.16, 0.957 ± 0.046 and 1.03 ± 0.028, respectively. The “TCF/Wnt firefly luciferase reporter signal” value was determined as 0.831 ± 0.0014 in experiment [4] and 0.951 ± 0.098 in experiment [5].
Consider `CCC1=C[C@@H]2CN(C1)Cc1c([nH]c3ccccc13)[C@@](C(=O)OC)(c1cc3c(cc1OC)N(C)[C@H]1[C@@](O)(C(=O)OC)[C@H](OC(C)=O)[C@]4(CC)C=CCN5CC[C@]31[C@@H]54)C2`, for which the cell viability in experiment [1] was determined as 1 ± 0.11; in experiment [2] it was 0.544 ± 0.17; in experiment [3], 1.12 ± 0.11. Also, the “TCF/Wnt firefly luciferase reporter signal” value in experiment [4] is 0.911 ± 0.13; in experiment [5], 0.892 ± 0.12.
Regarding `Cc1cc2cc3c(C)cc(=O)oc3c(C)c2o1`, the cell viability in experiment [1] is 1.07 ± 0.021; in experiment [2] it was 0.954 ± 0.034; in experiment [3], 1 ± 0.022. In addition, the “TCF/Wnt firefly luciferase reporter signal” value worked out at 1.14 ± 0.11 in experiment [4] and 0.895 ± 0.037 in experiment [5].
For `CC[C@H](CC[C@@H](C)[C@H]1CC[C@H]2[C@@H]3CC=C4C[C@@H](O)CC[C@]4(C)[C@H]3CC[C@]12C)C(C)C` [beta-SITOSTEROL] the same measures were 1.07 ± 0.13, 1.03 ± 0.035, 1.13 ± 0.014, 0.872 ± 0.0028 and 1.02 ± 0.035.
With `Cc1nc2ccccn2c(=O)c1CCN1CCC(C(=O)c2ccc(F)cc2)CC1`, the cell viability is 0.911 ± 0.15 in experiment [1], 1.03 ± 0.099 in experiment [2] and 1.04 ± 0.057 in experiment [3]. The “TCF/Wnt firefly luciferase reporter signal” value in experiment [4] is 1.01 ± 0.037; in experiment [5] it was 0.947 ± 0.017.
Regarding `COc1ccc2c(=O)c(-c3cc4c(cc3OC)OCO4)coc2c1`, the cell viability turned out to be 0.995 ± 0.093 in experiment [1], 1.01 ± 0.053 in experiment [2] and 1.04 ± 0.035 in experiment [3]. Further, the “TCF/Wnt firefly luciferase reporter signal” value in experiment [4] is 1.03 ± 0.042; in experiment [5], 1.14 ± 0.014.
As for `O=NN(CCCl)C(=O)NCCCl`, the cell viability amounted to 1.05 ± 0.014 in experiment [1], 1.06 ± 0.05 in experiment [2] and 1.04 in experiment [3]. Further, the results for the “TCF/Wnt firefly luciferase reporter signal” value in experiment [4] and in experiment [5] were 1.19 ± 0.021 and 1.045 ± 0.0071, respectively.
As for `C=C[C@H]1CN2CC[C@H]1C[C@H]2[C@H](O)c1ccnc2ccc(OC)cc12`, the cell viability in experiment [1] amounted to 1.11 ± 0.035; in experiment [2] it was 1.06 ± 0.021; in experiment [3] it was 1.07 ± 0.092. Moreover, the “TCF/Wnt firefly luciferase reporter signal” value in experiment [4] was 1.205 ± 0.0071; in experiment [5], 0.983 ± 0.11.
On to `COC(=O)CCCOc1ccc(Cl)cc1Cl`, for which the cell viability in experiment [1] was found to be 0.984 ± 0.093; in experiment [2], 1.02 ± 0.11; in experiment [3], 0.965 ± 0.05. In addition, the “TCF/Wnt firefly luciferase reporter signal” value was 1.1 ± 0.099 in experiment [4] and 0.9 ± 0.23 in experiment [5].
Regarding `Nc1nc(=O)c2[nH]c(=O)cnc2[nH]1`, the cell viability in experiment [1] was 1.01 ± 0.14; in experiment [2] it was 1.06 ± 0.078; in experiment [3], 0.954 ± 0.018. The “TCF/Wnt firefly luciferase reporter signal” value came out at 0.981 ± 0.098 in experiment [4] and 0.987 ± 0.075 in experiment [5].
